The source of these data is PubChem BioAssay (Tox21).

Records with an inconclusive call do not appear. Unmarked numbers belong to inactive results. The source made the active and inactive calls. Calls come from the whole dose curve.
% is set by controls: 0 for no effect and ±100 for the full control effect.

In the test the target is Beta-2 adrenergic receptor (Homo sapiens) (UniProt P07550). As to the kind of experiment: Adrenergic beta2 receptor (ADRB2) small molecule agonists, cell-based qHTS assay (AID 1963593). Particulars: CHO-ADRB2 cells, cAMP HTRF, 30 min; series mostly up to 92.4 µM; activation: at the top concentration. The source says: National Center for Advancing Translational Sciences [NCATS]
Beta-2 adrenergic receptor (Homo sapiens), sequence (P07550 whole entry, looked up): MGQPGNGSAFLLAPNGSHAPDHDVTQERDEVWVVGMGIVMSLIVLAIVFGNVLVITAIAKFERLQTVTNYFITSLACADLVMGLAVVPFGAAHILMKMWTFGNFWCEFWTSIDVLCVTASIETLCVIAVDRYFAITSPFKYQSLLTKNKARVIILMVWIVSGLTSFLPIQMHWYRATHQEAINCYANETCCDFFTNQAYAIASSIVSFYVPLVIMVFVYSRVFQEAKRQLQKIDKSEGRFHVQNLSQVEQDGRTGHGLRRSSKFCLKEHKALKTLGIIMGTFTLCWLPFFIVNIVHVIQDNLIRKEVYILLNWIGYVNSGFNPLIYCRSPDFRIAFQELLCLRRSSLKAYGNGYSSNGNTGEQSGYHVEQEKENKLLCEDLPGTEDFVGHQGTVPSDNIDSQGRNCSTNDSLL
Division of Preclinical Innovation [DPI]
U.S. Environmental Protection Agency [EPA]
National Institutes of Environmental Health Sciences [NIEHS]
National Toxicology Program [NTP]
U.S. Food and Drug Administration [FDA]
Beta adrenergic receptors (Beta-ARs) belong to the G-protein coupled receptor (GPCR) superfamily, includes three subtypes - beta1, beta2, and beta3. Beta1-AR is the predominant receptor subtype expressed in the heart, and beta2-AR is expressed in the kidney, lung, blood vessel and in the heart, and beta3 is found in the adipocytes. Beta1 and 2 ARs couple to Gs protein and elevate cyclic adenosine mono phosphate (cAMP), which activates protein kinase A and leads to the downstream signaling responsible for the physiological actions. Beta-AR agonists or antagonists are the most prescribed therapeutic agents for heart failure and asthma, and these were one of the first target receptors for the rational drug design. Tox21 10K compound library was screened using the cAMP-Gs dynamic assay (Cisbio Bioassays, Shelton, CT) to identify agonists/antagonists of the Gs-coupled human adrenergic, beta2 receptor (ADRB2) in the CHO-ADRB2 cell line (Codex BioSolutions, Inc. Gaithersburg, MD), which stably over-expresses ADRB2. The principle of cAMP-Gs dynamic assay is based on HTRF technology, which facilitates the fluorescence resonance energy transfer (FRET) between donor Europium cryptate and acceptor d2-labeled cAMP. The cAMP generated within cells competes with the red acceptor, d2-labled cAMP, for binding to the monoclonal anti-cAMP-cryptate (Europium donor). An increase in intracellular cAMP leads to the disruption of FRET signal, and the signal is inversely proportional to the cAMP concentration. Isoproterenol HCl (Sigma-Aldrich, St. Louis, MO) was used as a positive control in the screening.
Tox21 Assay Protocol Summary:
CHO-ADRB2 cells were dispensed at 1,000/well in 4uL assay medium into white/solid 1536-well plates (Greiner Bio-One North America Inc., Monroe, NC) using a Multidrop Combi dispenser (ThermoFisher Scientific, Waltham, MA). The assay plates were incubated at 37C and 5% CO2 for an overnight (18-20hr). Then positive control and test compounds dissolved in DMSO were transferred to the assay plates at 23nL using a Pintool station (Wako, San Diego, CA). Following the compound and positive control transfer, 1uL stimulation mix containing 100uM IBMX and 25uM Ro-20-1724 was added to each well of the assay plates using BioRAPTR Flying Reagent Dispenser (FRD, Beckman Coulter, Brea, CA). The assay plates were incubated at room temperature for 0.5hr. Then 2.5ul each d2-labled cAMP and anti-cAMP-cryptate solutions were added separately to each well of the assay plates using an FRD and the assay plates were incubated at room temperature for 1hr.
For orientation: Quantitative high-throughput screening tests each substance at several concentrations.
For `CCCCC1C(=O)NC(=O)N(C2CCCCC2)C1=O` (stereo not given), the “activation” value is -0.997% [at 42.5 µM].

As to `CCC(C)n1c(=O)[nH]c(C)c(Br)c1=O` (stereo not given), the “activation” value was -13.8%. Regarding `[CH3][Sn]([CH3])([Cl])[Cl]`, the “activation” value is -43.1%. For `C=C1CC[C@@]2(O)[C@H]3Cc4ccc(O)c5c4[C@@]2(CCN3CC2CC2)[C@H]1O5`, the “activation” value was 8.55% [at 42.5 µM]. For the molecule `C[N+](C)(C)Cc1ccccc1`, the “activation” value is -10.1%.

In the case of `Nc1cc(Cl)cc(C(=O)O)c1Cl`, the “activation” value was 7.83%. As for `OCCOCCO`, the Potency result was “inactive”. Turning to `CN(C)CCc1ccc(O)cc1`, the “activation” value is 0.372% [at 42.5 µM]. Regarding `Cc1ccc(N=CN(C)C=Nc2ccc(C)cc2C)c(C)c1`, the “activation” value is 30.9%. As to `CC1=C2[C@H]3OC(=O)[C@@H](C)[C@@H]3CC[C@@]2(C)C=CC1=O`, the “activation” value is 20.4% [at 42.5 µM]. For `N#Cc1ccncc1`, the “activation” value is 6.4%. `COc1ccc2c3c1O[C@H]1[C@@H](O)C=C[C@H]4[C@@H](C2)N(C)CC[C@@]341`: the “activation” value was 3.63%. As to `[N-]=[N+]=CC(=O)OC[C@H](N)C(=O)O`, the “activation” value is -2.14% [at 42.5 µM]. For the molecule `Cc1ccc(N)cc1Cl`, the Potency result is “inactive”. Same read-out and setting: then `Cc1ccc(O)c(C)c1`, with “inactive”. The same measure, in the same setting: next, `CNC(=S)S`: “inactive”. `O=P(OCCCl)(OCCCl)OCCCl`: the “activation” value was -9.23%.

As to `CCCCCC[n+]1ccccc1`, the Potency entry was “inactive”. For `Cc1cccc(N)c1N`, the “activation” value is -9.97%. Same read-out and setting: then `CC(C)CCCCCOC(=O)c1ccccc1C(=O)OCCCCCC(C)C`, with 0.505%; and `C=CCOC(N)=O`, with -1.03%; and `CC(=O)O`, with -4.33% [at 8.39 µM].

As for `N#CC(c1ccccc1)c1ccccc1`, the Potency result is “inactive”. The same measure, in the same setting: then `CCC(=O)Nc1ccc(Cl)c(Cl)c1`, with “inactive”. Turning to `O=c1oc2ccccc2c(O)c1C(CC(O)c1ccc(-c2ccc(Br)cc2)cc1)c1ccccc1` (stereo not given), the “activation” value was -29.7% [at 42.5 µM]. As to `CC(C)[N+](C)(CCC(C(N)=O)(c1ccccc1)c1ccccc1)C(C)C`, the “activation” value is 6.01% [at 42.5 µM]. Consider `CN1CC[C@]23c4c5ccc(O)c4O[C@H]2[C@@H](O)CC[C@H]3[C@H]1C5`, for which the “activation” value was 4.85%. On to `Cc1ccccc1O`, for which the “activation” value is 2.08%. As for `ClCc1cccnc1`, the “activation” value is 5.36%. As to `C=CC(=O)OCC(CC)CCCC` (stereo not given), the “activation” value is 22.4%.

With `Oc1c(Cl)c(Cl)c(Cl)c(Cl)c1Cl`, the “activation” value was -1.41%. As for `C=CC#N`, the Potency result is “inactive”. As to `C=C(Cl)CCl`, the “activation” value was 6.11%. The same measure, in the same setting: then `C=CCN=C=S`, with -15.3%. Regarding `O=C(NC(=O)c1c(F)cccc1F)Nc1ccc(Cl)cc1`, the Potency result was “inactive”. As for `CCCCCCCCCCBr`, the “activation” value was 4.89%. The same measure, in the same setting: then `C=CC(=O)OCCCCCC(C)C`, with 16.8%. Take `CCCCOCC1CO1` (stereo not given): the “activation” value was -11.7%.

For `Oc1ccc(Cl)cc1Cc1ccccc1`, the “activation” value was -15% [at 42.5 µM]. The same measure, in the same setting: next, `CCCCCCCCCCn1cc[n+](C)c1`: 21.2%.
